# Reference: ChEMBL document CHEMBL3988442, “University of Dundee, Small-Polar-MMV Screening Library” (2021)
# Hit rate of the full screen: of about 66,000 compounds, about 960 (1.5%) showed an effect of 50% or more. This is one part of a sample in which strong results are shown more often than they occur.
# System: Trypanosoma brucei
# Experiment: Trypanosoma brucei 72 hour study
# Assay type: functional, organism-based
# Design: scale not given: in the data most compounds retested in dose-response had high values
smiles,measurement,setting,value
O=C(O)C(F)(F)F.c1csc(CN2C[C@H](OCC3CC3)[C@H]3COC[C@H]32)n1,Percent Effect,"30.3 µM, […]",-56.8%
Cc1cc(C)n(C2CN(CC(O)c3cc(F)ccc3F)C2)n1 (configuration not stated),Percent Effect,"30.3 µM, […]",7.425%
same,Percent Effect,"10 mM, 10 mM as filed; unlikely as a test dose",-39.98%
CCN1C(=O)CCC12CCCN(Cc1ccc(F)cc1)CC2.O=C(O)C(F)(F)F (configuration not stated),Percent Effect,"30.3 µM, […]",-27.1%
C[C@H]1CN(C(=O)N(C)C)C[C@@]12CCN(c1ccsc1)C2=O,Percent Effect,"30.3 µM, […]",-235.1%
C[C@@H]1CN(C(=O)NC2CC2)C[C@]12CCN(c1ccsc1)C2=O,Percent Effect,"30 µM, 30.03 µM",50.13%
C[C@@H]1CN(C(=O)c2ccsc2)C[C@]12CCN(c1ccsc1)C2=O,Percent Effect,"30 µM, 30.03 µM",49.54%
Cc1ccnn1CCC(=O)N1CCCC1c1cc2cccnc2[nH]1.Cl (configuration not stated),Percent Effect,"30.3 µM, […]",-12.68%
Cc1cccc(CN2C[C@@H]3COC[C@]3(CNC(=O)c3ccno3)C2)n1.O=C(O)C(F)(F)F.O=C(O)C(F)(F)F,Percent Effect,"30 µM, 30.03 µM",26.49%
Cc1nc(N2CCCC2)ncc1-c1cc(O)nc(N2CCCCC2)n1,Percent Effect,"30.3 µM, […]",-25.67%
Cc1nc(N2CCCCC2)ncc1-c1cc(O)nc(N2CCCCC2)n1,Percent Effect,"30.3 µM, […]",-25.73%
Cc1nc(N2CCCC2)ncc1-c1cc(O)nc(N2CCCC2)n1,Percent Effect,"30 µM, 30.03 µM",64.4%
CCOCC1CN(S(=O)(=O)N(C)C)Cc2cnn(CC)c21.O=C(O)C(F)(F)F (configuration not stated),Percent Effect,"30 µM, 30.03 µM",-21.09%
CCOCC1CN(C(=O)c2cscn2)Cc2cnn(CC3CC3)c21 (configuration not stated),Percent Effect,"30 µM, 30.03 µM",-19.67%
CCOCC1CN(S(=O)(=O)N(C)C)Cc2cnn(C)c21.O=C(O)C(F)(F)F (configuration not stated),Percent Effect,"30 µM, 30.03 µM",56.34%
CCOCC1CN(S(=O)(=O)N(C)C)Cc2cnn(CC3CC3)c21.O=C(O)C(F)(F)F (configuration not stated),Percent Effect,"30 µM, 30.03 µM",-18.48%
CCOCC1CN(C(=O)c2cnccn2)Cc2cnn(CC3CC3)c21.O=C(O)C(F)(F)F (configuration not stated),Percent Effect,"30 µM, 30.03 µM",61.22%
CCOCC1CN(C(=O)c2cccn2C)Cc2cnn(CC3CC3)c21.O=C(O)C(F)(F)F (configuration not stated),Percent Effect,"30 µM, 30.03 µM",19.58%
O=C(CC1CC1)N1CCN(Cc2cccnc2)c2ncccc2C1.O=C(O)C(F)(F)F.O=C(O)C(F)(F)F,Percent Effect,"30.3 µM, […]",-18.28%
C1CCC(CN2Cc3nnn(CC4CC4)c3C(COCC3CC3)C2)C1.O=C(O)C(F)(F)F (configuration not stated),Percent Effect,"30.3 µM, […]",-7.314%
CCCS(=O)(=O)N1C[C@H]2C[C@H](C(=O)N3CCN(C)CC3)[C@@H](C1)O2.O=C(O)C(F)(F)F,Percent Effect,"30.3 µM, […]",2.556%
Cn1ccc(C(=O)NC2CCC23CCN(Cc2cnn(C)c2)CC3)c1.O=C(O)C(F)(F)F (configuration not stated),Percent Effect,"30 µM, 30.03 µM",-26.08%
O=C(Nc1cccnc1)N(Cc1ccccc1)C1CC1,Percent Effect,"30 µM, 30.03 µM",60.16%
CC(C)CN(C(=O)Nc1cccnc1)C1CC1,Percent Effect,"30 µM, 30.03 µM",-2.145%
O=C(c1cccnc1)N(Cc1ccncc1)C1CC1,Percent Effect,"30 µM, 30.03 µM",-21.55%
Fc1ccc(CNC2CCN(CCc3ccncc3)CC2)cc1F,Percent Effect,"30 µM, 30.03 µM",6.927%
Cc1ccc(CNC2CCN(CCc3ccncc3)CC2)cc1C,Percent Effect,"30 µM, 30.03 µM",51.93%
COc1ccc(CNC2CCN(CCc3ccncc3)CC2)cc1O,Percent Effect,"30 µM, 30.03 µM",21.52%
O=C(O)C(F)(F)F.O=C1CCCN1Cc1nnc2n1CCCN(Cc1ccco1)C2,Percent Effect,"30.3 µM, […]",-37.98%
CC(C)(C)CC(=O)NCCn1nc(C2CCNC2)c2cccnc21.Cl (configuration not stated),Percent Effect,"30.3 µM, […]",-18.41%
COCc1noc(Cn2c(=O)[nH]c3ccccc32)n1,Percent Effect,"30 µM, 30.03 µM",-41.22%
O=C(Cc1ccccc1)N1CCC2(CC1)COCCN2CC1CC1.O=C(O)C(F)(F)F,Percent Effect,"30 µM, 30.03 µM",11.75%
CCN1CCOCC12CCN(C(=O)Cc1ccccc1)CC2.O=C(O)C(F)(F)F,Percent Effect,"30 µM, 30.03 µM",60.57%
CCN1CCOCC12CCN(C(=O)Cc1cccs1)CC2.O=C(O)C(F)(F)F,Percent Effect,"30.3 µM, […]",-18.12%
CCC(=O)Nc1ccc2c(ccn2CCOC)c1,Percent Effect,"30 µM, 30.03 µM",30.95%
Cc1noc(C)c1CN1CCN(Cc2ccncc2)c2ncccc2C1.O=C(O)C(F)(F)F.O=C(O)C(F)(F)F.O=C(O)C(F)(F)F,Percent Effect,"30 µM, 30.03 µM",43.91%
CCS(=O)(=O)c1ccccc1N1CCC(NC(C)=O)CC1,Percent Effect,"30 µM, 30.03 µM",4.915%
CC(=O)NC1CCN(c2ccnc(C3CCNCC3)c2)CC1.O=C(O)C(F)(F)F,Percent Effect,"30.3 µM, […]",-10.98%
C[C@@H](N)C(=O)N1CC2(CCNCC2)c2cc(Cl)ccc21.Cl.Cl,Percent Effect,"30.3 µM, […]",51.33%
Cn1ccnc1CN1CCC(F)(F)C2(CCN(c3cccnc3)C2)C1.O=C(O)C(F)(F)F.O=C(O)C(F)(F)F (configuration not stated),Percent Effect,"30.3 µM, […]",-58.8%
O=C(Nc1cc(CCC2CCN(CCO)CC2)ccn1)c1ccccn1,Percent Effect,"30.3 µM, […]",100.1%
O=C(O)C(F)(F)F.O=C([C@H]1CCCO1)N1CCN(CCn2cccn2)c2ncccc2C1,Percent Effect,"30.3 µM, […]",-89.38%
CC1(C)CN(C(CNC2=NCCN2)c2ccc(Cl)cc2)CCO1.I (configuration not stated),Percent Effect,"30 µM, 30.03 µM",11.29%
CC(=O)N1CCN(Cc2ccc(F)cc2)CC2(CC(=O)N(C)C2)C1.O=C(O)C(F)(F)F (configuration not stated),Percent Effect,"30.3 µM, […]",-72.99%
Cc1noc([C@]23COC[C@H]2CN(C(=O)CN(C)C)C3)n1.O=C(O)C(F)(F)F,Percent Effect,"30.3 µM, […]",106.1%
O=C(C1CCCC1)N1CCC(c2ccnc(Nc3cnccn3)n2)C1 (configuration not stated),Percent Effect,"30.3 µM, […]",9.82%
Cc1ccc(CN2CCC3(CC2)CC(c2cccnc2)C(=O)N3C)o1.O=C(O)C(F)(F)F.O=C(O)C(F)(F)F (configuration not stated),Percent Effect,"30.3 µM, […]",-49.66%
Cc1nn(C(C)C)c(C)c1CN1CCN(C2CCCCC2)C(=O)C1.O=C(O)CC(O)(CC(=O)O)C(=O)O,Percent Effect,"30.3 µM, […]",-4.336%
CCOc1cc([C@H]2N[C@@H](c3nc(C)cs3)Cc3ccsc32)ccc1OC,Percent Effect,"30.3 µM, […]",85.49%
CN(C)c1ccc(CN(CCCn2ccnc2)Cc2c[nH]cn2)cc1.O=C(O)CC(O)(CC(=O)O)C(=O)O,Percent Effect,"30.3 µM, […]",101.7%
C/C=C(\C)CN(CCN1CCOCC1)Cc1ccco1,Percent Effect,"30.3 µM, […]",-0.5994%
CCNc1nc(-c2cccnc2)c(-c2ccnc(NCCO)n2)s1,Percent Effect,"30.3 µM, […]",9.967%
CCCc1cncnc1N1CCC(NCc2ccncc2)CC1,Percent Effect,"30 µM, 30.03 µM",-66.51%
Cc1ccc(CN2C[C@@H]3COC[C@@H](CC(=O)N4CCOCC4)[C@@H]3C2)s1.O=C(O)C(F)(F)F,Percent Effect,"30 µM, 30.03 µM",-11.98%
CC(C)NC(=O)N1CC(=O)c2sc(NC3CCCCC3)nc2C1,Percent Effect,"30.3 µM, […]",-21.05%
CCn1cc(NC(=O)c2c(C)nn(C)c2C)c(C(N)=O)n1,Percent Effect,"30.3 µM, […]",53.08%
CC(C)NC(=O)[C@H]1C[C@@H]2CN(C(=O)NCc3ccccc3)C[C@H]1O2,Percent Effect,"30 µM, 30.03 µM",43.99%
Cc1nc(N)c2ccc(C3CCCCN3)nc2n1.Cl (configuration not stated),Percent Effect,"30.3 µM, […]",-17.89%
Cn1nc(CN2CCC(c3ccncc3)CC2)c2c(Cl)cccc21,Percent Effect,"30.3 µM, […]",31.87%
O=C(O)c1cc(/C=C/c2ccc3ccccc3c2)ncn1,Percent Effect,"30 µM, 30.03 µM",17.56%
Cn1ncc(-c2cc(-c3cccc(O)c3)nc(N)c2C#N)c1C1CC1,Percent Effect,"30.3 µM, […]",47.44%
Cc1ccc(CN2CCOC3(CCCN(c4cccc(F)c4)C3)C2)o1.O=C(O)C(F)(F)F.O=C(O)C(F)(F)F (configuration not stated),Percent Effect,"30.3 µM, […]",98.9%
CCCN1CCC(NC(=O)c2csc(C)c2-c2ccccc2)CC1,Percent Effect,"30.3 µM, […]",-89.86%
O=C1N[C@H]2OCCC[C@H]2[C@H](c2ccccc2)N1,Percent Effect,"30 µM, 30.03 µM",-11.46%
CCCn1c(=O)n(CCC(=O)N(C)Cc2ccc(C)o2)c2ccccc21,Percent Effect,"30 µM, 30.03 µM",-21.38%
Cc1cc(NC(=O)N2CCOC(C(N)=O)C2)ccc1Br (configuration not stated),Percent Effect,"30 µM, 30.03 µM",-3.776%
CCOCc1cc(CN2CCn3c(CO)nnc3C2)ccc1OC.O=C(O)CC(O)(CC(=O)O)C(=O)O,Percent Effect,"30.3 µM, […]",-50.73%
Cc1cccc(CN2C(=O)CCC23CCN(C(=O)NC(C)C)CC3)n1.O=C(O)C(F)(F)F,Percent Effect,"30.3 µM, […]",-47.32%
Cl.c1cc(CNc2cnc(C3CCCN3)cn2)ccn1 (configuration not stated),Percent Effect,"30.3 µM, […]",-6.296%
O=C(c1cc(Cl)c[nH]1)N1CCCC(c2cc(C(F)(F)F)[nH]n2)C1 (configuration not stated),Percent Effect,"30.3 µM, […]",80.28%
CCCc1cc(C(=O)N2C[C@H]3CC=C(C)C[C@H]3C2)ccn1,Percent Effect,"30.3 µM, […]",56.41%
COC(=O)[C@H](CCSC)NC(=O)Cc1c(C)nn(-c2ccccc2)c1C,Percent Effect,"30 µM, 30.03 µM",101%
Cc1cccc(CN(Cc2ccc(C)o2)C2CC(C)(C)NC(C)(C)C2)n1.O=C(O)CC(O)(CC(=O)O)C(=O)O,Percent Effect,"30.3 µM, […]",14.76%
CC(=O)N1CCC(c2n[nH]cc2-c2ccnc(N)c2)C1 (configuration not stated),Percent Effect,"30.3 µM, […]",-2.575%
COc1ccc(C)cc1NC(=O)Nc1cnc(N2CCN(C)CC2)nc1,Percent Effect,"30 µM, 30.03 µM",53.87%
CCCC1c2cccn2CCN1C(=O)Cn1cnc2sc(C)cc2c1=O (configuration not stated),Percent Effect,"30.3 µM, […]",-9.094%
CC1c2ncc(COc3cccnc3)n2CCN1Cc1cnn(C)c1.O=C(O)C(F)(F)F.O=C(O)C(F)(F)F (configuration not stated),Percent Effect,"30.3 µM, […]",2.727%
CC(C)(C)Nc1nc(-c2cccnc2)c(-c2ccnc(NCCO)n2)s1,Percent Effect,"30.3 µM, […]",94.16%
O=C(CN1CC(c2nc(C3CC3)no2)C1)N1CCOCC1.O=C(O)C(=O)O,Percent Effect,"30 µM, 30.03 µM",47.84%
Cc1cc(C)c(-c2nc(-c3c(C)ncc4c3CCNC4)no2)o1,Percent Effect,"30 µM, 30.03 µM",-0.4206%
CCOc1ccc(N2CCCN=C2NC(=O)c2cccc(OC)c2)cc1,Percent Effect,"30.3 µM, […]",-26.63%
Cc1nc(-c2ccccc2)sc1C(=O)N(C1CC1)C1CC(=O)NC1=O (configuration not stated),Percent Effect,"30 µM, 30.03 µM",37.33%
Cn1ccnc1C(=O)N[C@@H]1CN(CC2CCOCC2)[C@@H]2CCCO[C@@H]21.O=C(O)C(F)(F)F,Percent Effect,"30.3 µM, […]",-79.05%
O=C(C1CCCC1)N1CCC2(CC1)COCCN2CC1CC1.O=C(O)C(F)(F)F,Percent Effect,"30.3 µM, […]",-13.33%
CCN1CCC2(CC1)CC(NCc1ccncc1)c1ccccc1O2.O=C(O)C(F)(F)F.O=C(O)C(F)(F)F.O=C(O)C(F)(F)F (configuration not stated),Percent Effect,"30 µM, 30.03 µM",1.43%
O=C(CN1CCC(c2ccnn2CCO)CC1)NCc1ccco1,Percent Effect,10 µM,-47.08%
O=C(O)C(F)(F)F.O=C(c1ccno1)N1CC[C@@H]2O[C@H](COCCN3CCCC3)CC[C@@H]21,Percent Effect,"30 µM, 30.03 µM",39.45%
CCCN(Cc1cnc2ccccc2n1)Cc1ccccc1OC,Percent Effect,"30.3 µM, […]",99.59%
CCCN(Cc1ccccn1)Cc1ccccc1OC,Percent Effect,"30.3 µM, […]",-7.297%
CCCN(Cc1nc2ccccc2[nH]1)Cc1ccccc1OC,Percent Effect,"30.3 µM, […]",15.38%
Cc1cccc(CN2CCn3cc(Cn4cccn4)nc3C2)n1.O=C(O)C(F)(F)F.O=C(O)C(F)(F)F.O=C(O)C(F)(F)F,Percent Effect,"30 µM, 30.03 µM",-12.32%
O=C(O)C(F)(F)F.O=C(c1cnccn1)N1CCOC2(CCCN(c3ncccc3F)C2)C1 (configuration not stated),Percent Effect,"30.3 µM, […]",-33.25%
